# Measured values: ChEMBL document CHEMBL1961873, “Compounds: GSK PKIS; Assays: Nanosyn kinase panel” (2012)
# Several values for one entry are separate records, joined by “and”; a condition that tells them apart may be missing. Equal entries are not always repeated.
# Assays:
# [1] = molecular target: 5'-AMP-activated protein kinase catalytic subunit alpha-2 (Homo sapiens) (UniProt P54646); settings: at 1 µM
# [2] = molecular target: T1, NUAK family SNF1-like kinase 1 (Homo sapiens) (UniProt O60285); settings: at 0.1 µM
# T1 sequence (whole entry): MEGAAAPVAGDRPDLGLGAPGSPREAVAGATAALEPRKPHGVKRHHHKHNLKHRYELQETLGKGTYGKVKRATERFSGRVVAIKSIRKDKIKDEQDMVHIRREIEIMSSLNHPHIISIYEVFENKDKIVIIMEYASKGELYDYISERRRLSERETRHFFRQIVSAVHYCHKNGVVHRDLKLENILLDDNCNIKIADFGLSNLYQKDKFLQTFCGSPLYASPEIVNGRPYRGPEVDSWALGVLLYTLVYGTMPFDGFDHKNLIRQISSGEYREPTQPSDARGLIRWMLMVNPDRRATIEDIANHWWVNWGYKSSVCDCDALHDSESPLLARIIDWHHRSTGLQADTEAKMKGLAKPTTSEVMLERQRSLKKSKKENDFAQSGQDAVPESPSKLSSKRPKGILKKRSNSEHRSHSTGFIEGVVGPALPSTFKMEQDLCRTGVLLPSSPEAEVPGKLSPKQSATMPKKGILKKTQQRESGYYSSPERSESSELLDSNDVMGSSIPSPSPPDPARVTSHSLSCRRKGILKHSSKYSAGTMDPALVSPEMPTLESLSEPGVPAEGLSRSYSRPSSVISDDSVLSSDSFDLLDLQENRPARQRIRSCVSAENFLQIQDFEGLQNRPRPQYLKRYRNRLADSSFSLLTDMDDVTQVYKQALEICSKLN
# [3] = molecular target: T1, NUAK family SNF1-like kinase 1 (Homo sapiens); settings: at 1 µM
# [4] = molecular target: T2, Serine/threonine-protein kinase BRSK1 (Homo sapiens) (UniProt Q8TDC3); settings: at 0.1 µM
# T2 sequence (whole entry): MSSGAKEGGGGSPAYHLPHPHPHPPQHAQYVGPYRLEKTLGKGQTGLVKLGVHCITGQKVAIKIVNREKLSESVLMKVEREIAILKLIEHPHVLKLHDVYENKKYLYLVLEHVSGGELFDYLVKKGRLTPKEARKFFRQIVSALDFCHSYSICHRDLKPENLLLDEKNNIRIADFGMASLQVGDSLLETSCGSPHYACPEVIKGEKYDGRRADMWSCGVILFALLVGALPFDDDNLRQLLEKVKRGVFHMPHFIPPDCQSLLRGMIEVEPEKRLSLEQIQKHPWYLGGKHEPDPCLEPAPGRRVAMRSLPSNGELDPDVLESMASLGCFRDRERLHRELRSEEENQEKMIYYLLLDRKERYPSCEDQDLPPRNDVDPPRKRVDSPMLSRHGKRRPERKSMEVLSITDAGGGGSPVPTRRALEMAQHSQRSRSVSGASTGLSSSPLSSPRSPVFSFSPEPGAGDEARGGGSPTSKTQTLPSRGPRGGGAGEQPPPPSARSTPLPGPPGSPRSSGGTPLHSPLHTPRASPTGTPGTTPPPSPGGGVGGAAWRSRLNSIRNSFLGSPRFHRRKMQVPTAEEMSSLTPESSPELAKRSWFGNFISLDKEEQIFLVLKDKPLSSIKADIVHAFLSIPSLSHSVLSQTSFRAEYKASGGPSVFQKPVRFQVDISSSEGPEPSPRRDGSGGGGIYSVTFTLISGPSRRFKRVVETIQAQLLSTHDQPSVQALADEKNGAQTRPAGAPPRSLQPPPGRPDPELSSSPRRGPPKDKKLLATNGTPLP
# [5] = molecular target: T2, Serine/threonine-protein kinase BRSK1 (Homo sapiens); settings: at 1 µM
# [6] = molecular target: T3, Serine/threonine-protein kinase BRSK2 (Homo sapiens) (UniProt Q8IWQ3); settings: at 0.1 µM
# T3 sequence (whole entry): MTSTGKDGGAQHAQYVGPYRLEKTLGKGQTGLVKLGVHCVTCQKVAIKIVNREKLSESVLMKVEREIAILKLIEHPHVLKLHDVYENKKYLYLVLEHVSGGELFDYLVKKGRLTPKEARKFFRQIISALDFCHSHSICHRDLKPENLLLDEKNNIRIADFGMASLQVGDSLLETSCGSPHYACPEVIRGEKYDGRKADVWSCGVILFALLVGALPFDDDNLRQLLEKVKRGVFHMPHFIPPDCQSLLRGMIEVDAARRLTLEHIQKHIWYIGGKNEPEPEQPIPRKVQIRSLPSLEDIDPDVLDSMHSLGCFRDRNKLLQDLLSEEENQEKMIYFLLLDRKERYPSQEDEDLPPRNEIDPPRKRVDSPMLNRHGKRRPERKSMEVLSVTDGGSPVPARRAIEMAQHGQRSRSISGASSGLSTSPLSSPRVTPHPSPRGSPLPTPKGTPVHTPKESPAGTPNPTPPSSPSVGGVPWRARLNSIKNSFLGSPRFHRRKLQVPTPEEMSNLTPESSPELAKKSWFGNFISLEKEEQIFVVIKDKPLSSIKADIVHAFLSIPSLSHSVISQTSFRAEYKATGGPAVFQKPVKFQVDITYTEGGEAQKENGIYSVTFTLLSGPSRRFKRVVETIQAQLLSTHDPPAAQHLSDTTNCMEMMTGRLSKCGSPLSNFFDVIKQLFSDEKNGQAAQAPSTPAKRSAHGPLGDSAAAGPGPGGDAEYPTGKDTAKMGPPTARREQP
# [7] = molecular target: T3, Serine/threonine-protein kinase BRSK2 (Homo sapiens); settings: at 1 µM
# [8] = molecular target: Calcium/calmodulin-dependent protein kinase type 1D (Homo sapiens) (UniProt Q8IU85); settings: at 0.1 µM
# Calcium/calmodulin-dependent protein kinase type 1D (Homo sapiens), sequence (Q8IU85 whole entry, looked up): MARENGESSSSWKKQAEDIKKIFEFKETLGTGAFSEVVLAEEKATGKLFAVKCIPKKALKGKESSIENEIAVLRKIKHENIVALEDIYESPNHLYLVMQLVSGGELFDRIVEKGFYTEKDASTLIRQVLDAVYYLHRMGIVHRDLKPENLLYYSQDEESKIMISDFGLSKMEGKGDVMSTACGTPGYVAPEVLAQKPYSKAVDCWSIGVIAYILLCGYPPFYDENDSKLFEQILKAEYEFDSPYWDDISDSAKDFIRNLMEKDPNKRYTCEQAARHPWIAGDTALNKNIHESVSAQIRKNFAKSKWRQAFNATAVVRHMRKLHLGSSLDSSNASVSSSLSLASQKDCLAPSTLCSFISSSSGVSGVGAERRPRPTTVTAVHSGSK
# [9] = molecular target: Calcium/calmodulin-dependent protein kinase type 1D (Homo sapiens) (UniProt Q8IU85); settings: at 1 µM
# [10] = molecular target: Calcium/calmodulin-dependent protein kinase type II subunit alpha (Homo sapiens) (UniProt Q9UQM7); settings: at 0.1 µM
# Calcium/calmodulin-dependent protein kinase type II subunit alpha (Homo sapiens), sequence (Q9UQM7 whole entry): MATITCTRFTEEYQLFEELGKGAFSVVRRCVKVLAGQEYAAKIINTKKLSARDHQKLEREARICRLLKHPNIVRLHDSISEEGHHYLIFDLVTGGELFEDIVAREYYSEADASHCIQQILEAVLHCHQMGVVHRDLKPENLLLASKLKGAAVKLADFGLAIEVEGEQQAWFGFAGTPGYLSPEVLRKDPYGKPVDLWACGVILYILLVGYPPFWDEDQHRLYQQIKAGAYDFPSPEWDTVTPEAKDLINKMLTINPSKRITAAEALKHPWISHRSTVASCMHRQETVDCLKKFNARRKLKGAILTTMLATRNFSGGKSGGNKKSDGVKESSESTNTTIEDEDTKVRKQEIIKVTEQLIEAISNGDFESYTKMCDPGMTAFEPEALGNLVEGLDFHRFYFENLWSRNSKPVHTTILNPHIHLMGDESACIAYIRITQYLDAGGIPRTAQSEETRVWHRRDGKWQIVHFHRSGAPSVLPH
# [11] = molecular target: Calcium/calmodulin-dependent protein kinase type II subunit alpha (Homo sapiens) (UniProt Q9UQM7); settings: at 1 µM
# [12] = molecular target: Calcium/calmodulin-dependent protein kinase type II subunit delta (Homo sapiens) (UniProt Q13557); settings: at 0.1 µM
# Calcium/calmodulin-dependent protein kinase type II subunit delta (Homo sapiens), sequence (Q13557 whole entry): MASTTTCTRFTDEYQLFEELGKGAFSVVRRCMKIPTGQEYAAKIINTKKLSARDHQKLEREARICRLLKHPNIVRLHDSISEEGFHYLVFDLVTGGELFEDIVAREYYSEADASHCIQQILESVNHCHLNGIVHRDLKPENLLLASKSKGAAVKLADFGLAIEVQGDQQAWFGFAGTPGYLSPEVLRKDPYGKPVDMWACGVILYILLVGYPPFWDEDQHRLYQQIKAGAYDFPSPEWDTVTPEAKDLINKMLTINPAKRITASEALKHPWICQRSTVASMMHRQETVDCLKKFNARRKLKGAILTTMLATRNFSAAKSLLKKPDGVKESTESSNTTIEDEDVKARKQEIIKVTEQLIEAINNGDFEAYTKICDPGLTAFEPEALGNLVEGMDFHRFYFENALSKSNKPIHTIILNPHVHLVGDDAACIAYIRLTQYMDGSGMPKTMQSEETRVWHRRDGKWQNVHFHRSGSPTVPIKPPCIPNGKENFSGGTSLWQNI
# [13] = molecular target: Calcium/calmodulin-dependent protein kinase type II subunit delta (Homo sapiens) (UniProt Q13557); settings: at 1 µM
# [14] = molecular target: T4, Calcium/calmodulin-dependent protein kinase type IV (Homo sapiens) (UniProt Q16566); settings: at 0.1 µM
# T4 sequence (whole entry): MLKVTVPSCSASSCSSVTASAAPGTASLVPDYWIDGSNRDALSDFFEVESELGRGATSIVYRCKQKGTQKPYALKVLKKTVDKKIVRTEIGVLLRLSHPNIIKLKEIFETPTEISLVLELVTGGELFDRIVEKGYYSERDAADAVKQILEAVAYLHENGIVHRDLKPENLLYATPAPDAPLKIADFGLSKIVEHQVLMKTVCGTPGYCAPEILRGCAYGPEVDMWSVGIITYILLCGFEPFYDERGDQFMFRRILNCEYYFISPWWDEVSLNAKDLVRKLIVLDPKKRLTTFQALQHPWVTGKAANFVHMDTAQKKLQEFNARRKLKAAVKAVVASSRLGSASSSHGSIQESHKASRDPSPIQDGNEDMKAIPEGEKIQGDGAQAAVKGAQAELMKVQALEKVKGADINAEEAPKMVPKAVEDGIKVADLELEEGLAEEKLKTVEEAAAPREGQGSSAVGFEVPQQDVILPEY
# [15] = molecular target: T4, Calcium/calmodulin-dependent protein kinase type IV (Homo sapiens); settings: at 1 µM
# [16] = molecular target: T5, Serine/threonine-protein kinase Chk1 (Homo sapiens) (UniProt O14757); settings: at 0.1 µM
# T5 sequence (whole entry): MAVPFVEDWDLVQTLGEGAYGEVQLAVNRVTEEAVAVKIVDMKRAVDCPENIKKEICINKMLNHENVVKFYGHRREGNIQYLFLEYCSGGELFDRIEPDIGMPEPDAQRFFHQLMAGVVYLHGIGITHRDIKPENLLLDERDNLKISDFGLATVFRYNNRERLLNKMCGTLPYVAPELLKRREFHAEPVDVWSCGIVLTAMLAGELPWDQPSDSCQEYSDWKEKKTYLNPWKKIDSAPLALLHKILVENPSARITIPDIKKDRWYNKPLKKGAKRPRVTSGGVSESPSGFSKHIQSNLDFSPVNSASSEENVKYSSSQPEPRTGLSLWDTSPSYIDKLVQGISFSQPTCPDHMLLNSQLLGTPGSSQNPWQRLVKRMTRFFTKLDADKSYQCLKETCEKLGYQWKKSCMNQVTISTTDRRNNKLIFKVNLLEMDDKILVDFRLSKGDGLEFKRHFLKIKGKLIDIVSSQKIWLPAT
# [17] = molecular target: T5, Serine/threonine-protein kinase Chk1 (Homo sapiens); settings: at 1 µM
# [18] = molecular target: Serine/threonine-protein kinase Chk2 (Homo sapiens) (UniProt O96017); settings: at 0.1 µM
# Serine/threonine-protein kinase Chk2 (Homo sapiens), sequence (O96017 whole entry): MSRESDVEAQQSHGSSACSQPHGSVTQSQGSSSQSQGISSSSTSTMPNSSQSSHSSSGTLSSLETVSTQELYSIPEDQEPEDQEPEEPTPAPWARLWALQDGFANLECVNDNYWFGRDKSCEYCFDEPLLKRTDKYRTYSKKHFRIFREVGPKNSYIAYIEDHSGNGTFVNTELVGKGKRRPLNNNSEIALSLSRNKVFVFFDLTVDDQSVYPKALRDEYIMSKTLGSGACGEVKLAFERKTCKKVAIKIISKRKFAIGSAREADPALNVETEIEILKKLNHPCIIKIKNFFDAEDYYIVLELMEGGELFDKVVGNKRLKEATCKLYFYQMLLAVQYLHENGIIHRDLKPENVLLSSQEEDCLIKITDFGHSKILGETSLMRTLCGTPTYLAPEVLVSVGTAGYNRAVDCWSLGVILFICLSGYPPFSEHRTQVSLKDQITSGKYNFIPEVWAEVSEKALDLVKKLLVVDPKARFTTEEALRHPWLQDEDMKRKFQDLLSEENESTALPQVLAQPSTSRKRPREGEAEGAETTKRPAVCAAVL
# [19] = molecular target: Serine/threonine-protein kinase Chk2 (Homo sapiens) (UniProt O96017); settings: at 1 µM
# [20] = molecular target: Death-associated protein kinase 1 (Homo sapiens) (UniProt P53355); settings: at 0.1 µM;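 further: reported figure is the mean inhibition of DAPK1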
# Death-associated protein kinase 1 (Homo sapiens), sequence (P53355 whole entry, looked up): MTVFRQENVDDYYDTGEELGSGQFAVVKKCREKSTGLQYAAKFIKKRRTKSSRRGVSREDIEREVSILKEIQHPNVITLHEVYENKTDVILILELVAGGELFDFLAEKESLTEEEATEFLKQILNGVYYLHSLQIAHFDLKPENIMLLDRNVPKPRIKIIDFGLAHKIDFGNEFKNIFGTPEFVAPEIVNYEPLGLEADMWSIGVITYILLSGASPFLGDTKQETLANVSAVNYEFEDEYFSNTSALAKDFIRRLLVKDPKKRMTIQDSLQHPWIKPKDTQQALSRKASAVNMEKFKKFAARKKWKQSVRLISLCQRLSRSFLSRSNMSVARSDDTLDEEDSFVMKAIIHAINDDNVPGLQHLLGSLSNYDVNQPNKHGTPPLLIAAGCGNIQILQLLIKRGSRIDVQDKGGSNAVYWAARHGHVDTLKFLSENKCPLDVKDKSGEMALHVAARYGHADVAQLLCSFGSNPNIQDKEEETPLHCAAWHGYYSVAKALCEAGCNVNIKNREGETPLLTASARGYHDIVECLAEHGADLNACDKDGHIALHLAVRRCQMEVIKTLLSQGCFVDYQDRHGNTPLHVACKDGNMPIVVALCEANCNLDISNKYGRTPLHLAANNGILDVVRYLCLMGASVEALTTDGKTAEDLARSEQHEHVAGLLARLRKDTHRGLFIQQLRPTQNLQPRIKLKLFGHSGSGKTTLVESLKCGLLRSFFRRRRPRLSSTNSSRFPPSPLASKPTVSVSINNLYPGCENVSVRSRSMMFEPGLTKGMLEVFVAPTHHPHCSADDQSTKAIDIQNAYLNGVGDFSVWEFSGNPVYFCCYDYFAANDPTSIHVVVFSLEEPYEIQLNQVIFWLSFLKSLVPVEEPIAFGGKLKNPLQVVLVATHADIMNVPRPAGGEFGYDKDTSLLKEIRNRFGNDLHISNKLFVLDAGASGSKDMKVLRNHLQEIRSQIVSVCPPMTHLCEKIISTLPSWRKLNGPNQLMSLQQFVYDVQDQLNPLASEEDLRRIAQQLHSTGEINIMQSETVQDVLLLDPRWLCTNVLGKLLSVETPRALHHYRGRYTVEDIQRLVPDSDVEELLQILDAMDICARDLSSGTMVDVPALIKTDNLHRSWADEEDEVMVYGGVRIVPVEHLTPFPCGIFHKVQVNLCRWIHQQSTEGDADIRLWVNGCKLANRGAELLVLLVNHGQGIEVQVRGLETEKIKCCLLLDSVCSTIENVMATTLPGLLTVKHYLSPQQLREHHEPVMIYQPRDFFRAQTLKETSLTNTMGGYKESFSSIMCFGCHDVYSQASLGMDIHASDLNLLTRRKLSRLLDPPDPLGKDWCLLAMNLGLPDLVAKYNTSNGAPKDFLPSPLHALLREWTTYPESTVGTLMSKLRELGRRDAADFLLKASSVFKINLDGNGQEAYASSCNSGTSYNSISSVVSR
# 5'-AMP-activated protein kinase catalytic subunit alpha-2 (Homo sapiens), sequence (P54646 whole entry, looked up): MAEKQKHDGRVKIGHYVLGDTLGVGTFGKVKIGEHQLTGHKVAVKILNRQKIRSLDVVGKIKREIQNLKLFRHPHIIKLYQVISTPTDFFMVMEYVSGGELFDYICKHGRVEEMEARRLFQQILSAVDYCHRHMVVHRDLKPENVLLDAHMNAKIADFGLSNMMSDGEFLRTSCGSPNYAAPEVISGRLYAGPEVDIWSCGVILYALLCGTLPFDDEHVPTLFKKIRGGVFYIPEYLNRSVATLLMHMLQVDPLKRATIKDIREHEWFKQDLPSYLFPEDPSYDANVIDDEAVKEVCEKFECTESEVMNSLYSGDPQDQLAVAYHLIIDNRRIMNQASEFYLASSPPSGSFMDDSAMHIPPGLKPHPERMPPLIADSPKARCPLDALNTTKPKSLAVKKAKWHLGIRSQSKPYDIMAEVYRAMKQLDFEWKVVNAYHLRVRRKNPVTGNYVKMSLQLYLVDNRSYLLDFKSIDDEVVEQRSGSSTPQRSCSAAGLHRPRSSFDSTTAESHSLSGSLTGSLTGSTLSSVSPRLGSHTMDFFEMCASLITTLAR
SMILES,inhibition [1],inhibition [2],inhibition [3],inhibition [4],inhibition [5],inhibition [6],inhibition [7],inhibition [8],inhibition [9],inhibition [10],inhibition [11],inhibition [12],inhibition [13],inhibition [14],inhibition [15],inhibition [16],inhibition [17],inhibition [18],inhibition [19],inhibition [20]
Nc1nonc1-c1nc2cnccc2n1C1CC1,7.08% and 5.85%,5% and 1.55%,13.1% and 10.2%,5.76% and 4.57%,21.7% and 18.1%,8.42% and 4.02%,27.9% and 27.1%,0.19% and 0.41%,1.1% and 0.69%,4.16% and 0.57%,5.07% and 5.46%,3.94% and 2.63%,7.79% and 4%,-0.5% and 1.35%,0.32% and 1.21%,3.32% and 0.59%,14.4% and 10.5%,2.75% and 1.53%,6.34% and 2.63%,2.98% and -0.26%
CCOc1ccc2c(-c3ccnc(Nc4cc(OC)cc(C(F)(F)F)c4)n3)cnn2n1,3.94%,4.52%,21.2%,0.53%,5.51%,1.89%,6.6%,0.33%,2.28%,-1.52%,-0.03%,0.7%,1.42%,1.18%,-0.28%,3.19%,1.38%,-0.97%,0.04%,0.8%
CNC(=O)c1sc(-n2cnc3cc(OC)c(OC)cc32)cc1OCc1ccccc1C(F)(F)F,-1.59%,0.7%,6.22%,0.35%,4.45%,4.29%,4.88%,0.71%,-0.22%,2.98%,-0.49%,3.02%,0.51%,0.67%,-0.52%,2.9%,3.46%,2.9%,2.7%,5.53%
CC1(C)CC(n2cnc(-c3ccc(F)cc3)c2-c2ccnc(N)n2)CC(C)(C)N1,0.53%,0.87%,1.37%,1.5%,4.7%,1.41%,5.87%,-0.53%,2.41%,-2.87%,-1.67%,0.69%,-0.31%,0.52%,-0.57%,-3.33%,-6.27%,-4.96%,-4.4%,-7.58%
O=C1Nc2ccccc2/C1=C1\CCc2cc(O)ccc21,14.3%,16.2%,60.8%,3.95%,16.9%,5.82%,20.1%,1.02%,3.43%,3.85%,8.04%,6.22%,13%,0.46%,-0.69%,-1.18%,9.92%,1.37%,21.3%,-1.94%
NS(=O)(=O)c1ccc(N/N=C2\C(=O)Nc3cccc(CCc4ccncc4)c32)cc1,11.6%,47.4%,62.5%,1.52%,7.67%,3.33%,15.8%,0.4%,1.14%,-1.5%,1.32%,-0.63%,4.29%,1.59%,0.34%,1.74%,1.93%,-0.6%,0.61%,-0.39%
COc1c(C(N)=O)cc(-c2ccc(Cl)cc2)cc1-c1ccc(S(N)(=O)=O)cc1,3.24%,0.82%,1.1%,3.28%,-0.57%,-0.02%,1.59%,0.45%,3.09%,3.01%,6.07%,4.78%,8.49%,-0.13%,3.77%,-0.02%,1.33%,5.72%,10.5%,1.52%
NC(=O)c1ccc2c(-c3ccnc(NCCCO)n3)c(-c3ccc(F)cc3)nn2c1,4.65%,2.9%,4.34%,2.91%,4.68%,2.27%,3.75%,-0.23%,1.6%,3.83%,3.63%,4.46%,3.95%,0.65%,0.03%,8.23%,7.94%,10.1%,10.6%,11.7%
NS(=O)(=O)c1ccc(N/N=C2\C(=O)Nc3ccc(C(=O)NCc4ccncc4)cc32)cc1,34.9%,18.9%,59.5%,6.67%,39.7%,17.2%,55.8%,-0.48%,-0.33%,2.84%,5.1%,3.39%,11.8%,-2.17%,-4.16%,2.58%,11.1%,4.18%,19.2%,4.72%
FC(F)(F)CNc1nccc(-c2cnn3ncccc23)n1,2.02%,2.93%,1.68%,1.54%,4.3%,3.14%,5.75%,0.18%,0.52%,0.49%,-1.03%,2.87%,1.95%,-0.09%,-1.75%,0.28%,2.9%,1.64%,0.78%,3.66%
COc1cc(N2CCN(C(C)C)CC2)ccc1Nc1nc(Nc2cccc3ncccc23)c2cc[nH]c2n1,0.77%,13.2%,47.5%,-0.07%,0.86%,-0.35%,-0.59%,1.82%,17.8%,-2.58%,1.11%,-0.04%,9.94%,1.22%,4.44%,0.3%,1.78%,-0.49%,4.32%,-1.26%
Fc1ccc(Nc2nccc(-c3c(-c4ccc(C(F)(F)F)cc4)nn4ncccc34)n2)cc1F,3.75%,2.79%,1.57%,2.38%,1.19%,1.46%,0.71%,-0.76%,1.66%,3.04%,4.6%,1.73%,4.42%,-0.48%,0.05%,3%,3.73%,3.02%,4.46%,3.45%
CCS(=O)(=O)c1ccc(OC)c(Nc2ncc(-c3cccc(C(C)=O)c3)o2)c1,3.65%,2.25%,4.46%,-0.38%,3.68%,1.58%,4.09%,0.3%,-0.69%,2.75%,1.16%,1.73%,3.23%,-3%,-5.43%,-0.75%,-1.38%,1.62%,3.67%,2.47%
